From PubChem BioAssay (NCATS)
Records with an inconclusive call do not appear. Calls of active or inactive are those of the source. Unless noted, the call rests on the fitted dose curve; in most records, active means well fitted curve in the direction sought with a large enough effect; inconclusive means small, poorly fitted or top-dose-only effect, or another doubt; inactive means no such curve, though single readings can be large; an effect the other way counts as inactive or inconclusive.

Columns and labels:
[1] = target: Cytochrome P450 3A4 (Homo sapiens) (UniProt P08684); assay: qHTS Assay for Inhibitors and Substrates of Cytochrome P450 3A4 (AID 884); further: potency means the concentration at half of the fitted maximal effect; nearly all actives have a fitted effect of over 50% in size
Summary of the method: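 20 nM human CYP3A4 with 25 uM Luciferin-PPXE (at KM) in 200 mM KPO4, preincubated 10 min with compound; NADPH regeneration started a 60 min RT reaction. Luciferin detected by luminescence, normalized to 57 uM ketoconazole as full inhibition.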

[2] = target: Cytochrome P450 3A4 (Homo sapiens) (UniProt P08684); assay: qHTS Assay for Activators of Cytochrome P450 3A4 (AID 885); further: nearly all actives have a fitted effect of over 65% in size
Summary of the method: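 20nM CYP3A4 + 25uM Luciferin-PPXE (=KM), 200mM KPO4; cpd 10 min RT; NADPH regen, 60 min RT; stop w/ detection buffer, 20 min; luminescence. Normalized to 57 uM ketoconazole.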

[3] = Confirmation and Secondary Assay for Modulators of Hemoglobin Beta Chain Splicing at IVS2 654 locus (AID 910);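 further: per-well total GFP intensity by laser scanning cytometry after 2-day treatment; % of control where 0% means no effect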
Summary of the method: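 HeLa cells stably carrying EGFP interrupted by mutant beta-globin IVS2-654 intron (CMV-driven) were treated with compound for 2 days at 37C; corrected splicing was scored as total peak GFP intensity per well (488 nm excitation, 500-520 nm emission).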

[4] = Confirmation and Secondary Assay for Modulators of Hemoglobin Beta Chain Splicing at IVS2 705 locus (AID 930);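 further: HeLa cells stably expressing the EGFP-705 splicing reporter; GFP fluorescence per well restored by corrected splicing of the IVS2-705 intron in EGFP; series mostly up to about 46 µM; % of control where 0% means no effect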
Summary of the method: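 Assay measures total GFP intensity per well in HeLa EGFP-705 cells after 2 days with compound; mis-splicing normally truncates EGFP, so fluorescence indicates corrected splicing.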

[5] = target: Bile acid receptor (Homo sapiens) (UniProt Q96RI1); assay: qHTS assay for small molecule agonists of farnesoid X receptor signaling (AID 588527; calls by dose curve;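 further: series mostly up to about 77 µM; 0% = vehicle basal and 100% = reference agonist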); details: HEK293T FXR-UAS-bla, beta-lactamase ratio, 16 h; activation: stronger effect = higher value
Summary of the method: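 FXR-UAS-bla HEK293T, 10% dialyzed FBS; cpds up to 92 uM titration, 16 h 37 C; CCF4 dye 2 h RT; fluorescence. Normalized to chenodeoxycholic acid 100 uM (100%) and DMSO (0%); Hill fit gives EC50, efficacy.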

[6] = target: Glucocorticoid receptor (Homo sapiens) (UniProt P04150); assay: qHTS assay for small molecule agonists of glucocorticoid receptor signaling (AID 588532; active means well fitted curve in the direction sought with a large enough effect in the signal ratio, with a control signal flat; the % refers to the signal ratio;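 further: 100% = dexamethasone at 0.1 µM and 0% = DMSO only wells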); details: HeLa MMTV-bla, beta-lactamase ratio, agonist, 18 h; activation: stronger effect = higher value, percent of dexamethasone control, DMSO zero
Summary of the method: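 Stimulation of a glucocorticoid response element-driven beta-lactamase gene was measured in HeLa cells. Responses were scaled between DMSO basal and 0.1 uM dexamethasone, then fitted for half-maximal stimulation.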

[7] = target: Glucocorticoid receptor (Homo sapiens) (UniProt P04150); assay: qHTS assay for small molecule antagonists of glucocorticoid receptor signaling (AID 588533; active means well fitted inhibition curve with a large enough effect in the signal ratio, with a control signal flat, not every such curve was filed as active; the % refers to the signal ratio;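 further: cells stimulated with 2 nM dexamethasone as agonist; on the % scale 0 is the no-effect control and ±100 the full control effect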)
Summary of the method: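 Antagonist-mode qHTS: compound titrations added to GRE-bla HeLa cells, then dexamethasone 2 nM final; 18 h, 37 C. CCF4 FRET fluorescence normalized to dexamethasone and DMSO; IC50 from Hill fit.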

[8] = target: Peroxisome proliferator-activated receptor gamma (Homo sapiens) (UniProt P37231); assay: qHTS assay for small molecule agonists of peroxisome proliferator-activated receptor gamma signaling (AID 588536; active means well fitted curve in the direction sought with a large enough effect in the signal ratio, with a control signal flat, not every such curve was filed as active; the % refers to the signal ratio;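 further: 0% = DMSO basal wells and 100% = rosiglitazone at 2 µM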)
Summary of the method: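 PPAR-gamma-UAS-bla HEK293 cells in medium with 1% charcoal/dextran-treated FBS were exposed to compounds for 16 h at 37 C. Beta-lactamase activity was read with CCF4 substrate (405 nm excitation, 460/530 nm emission).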

[9] = target: Vitamin D3 receptor (Homo sapiens) (UniProt P11473); assay: qHTS assay for small molecule antagonists of vitamin D receptor signaling (AID 588541; calls by dose curve;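 further: receptor activated by calcitriol during compound treatment; series mostly up to about 77 µM; on the % scale 0 is the no-effect control and ±100 the full control effect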)
Summary of the method: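 VDR-UAS-bla HEK293T cells (2000/well, 2% charcoal-stripped FBS) were treated with titrated compounds plus 1-alpha,25-dihydroxyvitamin D3 (50 nM or 3 nM final) for 16 h at 37 C. CCF4 beta-lactamase fluorescence was read; Hill fits gave IC50.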

[10] = target: Vitamin D3 receptor (Homo sapiens) (UniProt P11473); assay: qHTS assay for small molecule agonists of vitamin D receptor signaling (AID 588543; calls by dose curve;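 further: 0% = DMSO basal and 100% = reference agonist control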)
Summary of the method: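 VDR-UAS-bla HEK293T cells, 2000/well, 2% charcoal-stripped FBS; compound titration 16 h at 37 C; CCF4 beta-lactamase ratio read. Normalized to 50 nM 1-alpha,25-dihydroxyvitamin D3 (100%) and DMSO; Hill fit gives EC50, efficacy.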

[11] = target: Thyroid hormone receptor beta (Homo sapiens) (UniProt P10828); assay: qHTS assay for small molecule agonists of thyroid hormone receptor beta signaling (AID 588545; calls by dose curve)
Summary of the method: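 Cells (2500/well) were seeded, incubated 4 hrs at 37 C, dosed with a compound series, incubated 18 hrs, loaded with CCF4 dye for 2 hrs at RT, then read for fluorescence. Data were scaled between DMSO (0%) and 10 nM T3 (100%).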

[12] = target: Thyroid hormone receptor beta (Homo sapiens) (UniProt P10828); assay: qHTS assay for small molecule antagonists of thyroid hormone receptor beta signaling (AID 588547; active means well fitted inhibition curve with a large enough effect in the signal ratio, with a control signal flat, not every such curve was filed as active; the % refers to the signal ratio;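 further: cells stimulated with 0.4 nM T3 agonist during compound exposure; series mostly up to about 77 µM; on the % scale 0 is the no-effect control and ±100 the full control effect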); details: TR-UAS-bla HEK293, beta-lactamase ratio, antagonist mode, 18 h
Summary of the method: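 TR-UAS-bla GripTite HEK293 cells in 2% charcoal/dextran FBS medium were preincubated 4 h at 37 C, given compound (0.59 nM to 92 uM) plus 0.4 nM T3 (final) for 18 h, then CCF4 for 2 h at RT; Hill fit gave IC50.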

[13] = qHTS assay for small molecule agonists of the antioxidant response element (ARE) signaling pathway (AID 651741; active means well fitted activation curve with a large enough effect in the signal ratio; the % refers to the signal ratio; further: potency means the concentration at half of the fitted maximal effect; on activation: % of control where 0% means no effect)
Summary of the method: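 Compounds in DMSO are pinned onto HepG2 ARE-bla cells (2,000/well) that were preincubated 5 h; plates stay 16 h at 37 C, then beta-lactamase activity is detected with LiveBLAzer B/G substrate by fluorescence.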

[14] = qHTS assay for small molecule activators of the p53 signaling pathway (AID 651743; active means well fitted activation curve with a large enough effect in the signal ratio, not every such curve was filed as active; the % refers to the signal ratio; further: series mostly up to about 92 µM; % of control where 0% means no effect); details: HCT-116 p53RE-bla, beta-lactamase FRET ratio, 16 h; activation: stronger effect = higher value
Summary of the method: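 Cell-based beta-lactamase reporter (p53 response elements, HCT-116 background). After a 5-hour preincubation, cells received compound for 16 hours at 37 C; substrate development ran 2 hours at room temperature.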

[15] = target: Peroxisome proliferator-activated receptor alpha (Homo sapiens) (UniProt Q07869); assay: qHTS assay for small molecule agonists of the peroxisome proliferator-activated receptor alpha (PPARalpha) signaling pathway (AID 651778); details: PathHunter PPARalpha complementation, chemiluminescence, 6 h; max response: stronger effect = higher value; further: % of control where 0% means no effect
Summary of the method: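 Cells plated at 2,000/well and held overnight at 37 C, 5% CO2, then compound added by pin tool for 6 hr; after PathHunter detection reagent and 60 min at room temperature, chemiluminescence from enzyme complementation was read.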

[16] = qHTS assay for small molecule agonists of the antioxidant response element (ARE) signaling pathway measured by Nrf2-dependant transcriptional activity - cell viability counter screen (AID 720653; active means well fitted curve in the direction sought with a large enough effect in the repeat runs; an effect the other way counts as inactive or inconclusive; further: on the % scale 0 is the no-effect control and ±100 the full control effect); details: ARE-bla HepG2 viability, CellTiter-Glo ATP luminescence, 16 h; max response: stronger effect = lower value
Summary of the method: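 ARE-bla HepG2 cells (2,000/well) rested 5 hrs at 37C/5% CO2, then exposed to compounds in DMSO for 16 hrs. Viability was read in the same wells as intracellular ATP by luminescence, 30 min at room temperature after reagent addition.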

[17] = qHTS assay for cell viability of HEK293 cells (AID 743288); details: ATP luminescence (CellTiter-Glo), 18 h; max response: stronger effect = lower value; further: nearly all actives have a fitted effect of over 50% in size; further: potency means the concentration at half of the fitted maximal effect
Summary of the method: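 Parental HEK293 cells, 2,000 per well, preincubated at least 5 h at 37 C, then exposed to compounds in DMSO for 18 h at 37 C. Viability by CellTiter-Glo ATP luminescence after 30 min at room temperature.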

[18] = qHTS assay for cell viability of the p53RE-bla HCT-116 cell line (AID 743292); further: nearly all actives have a fitted effect of over 55% in size; further: potency means the concentration at half of the fitted maximal effect
Summary of the method: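 Readout: CellTiter-Glo luminescence after 30 min RT. Treatment: compounds in DMSO, 16 h, 37 C. Cells: CellSensor p53RE-bla HCT-116, 4,000/well, preincubated 5 h.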

[19] = qHTS assay for environmental chemicals that activate the Aryl hydrocarbon Receptor (AhR) signaling pathway (AID 651777); details: 1A2-DRE human hepatoma cells, luciferase, 24 h; activation: stronger effect = higher value; further: % of control where 0% means no effect; nearly all actives have a fitted effect of over 15% in size
Summary of the method: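 Stable CYP1A2 promoter/DRE-luciferase human hepatoma line treated 24 hr; One-Glo luminescence, 30 min RT.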

[20] = qHTS assay for small molecule agonists of the antioxidant response element (ARE) signaling pathway measured by Nrf2-dependant transcriptional activity (AID 720636; active means well fitted curve in the direction sought with a large enough effect in the repeat runs; an effect the other way counts as inactive or inconclusive; further: potency means the concentration at half of the fitted maximal effect;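 on activation: HepG2 cells with an ARE-driven luciferase reporter; % of control where 0% means no effect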)
Summary of the method: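 Reporter gene assay, HepG2 ARE-luc: 16 hr compound, 37 C, 5% CO2; read-out luciferase luminescence.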

[21] = qHTS assay for small molecule activators of the human pregnane X receptor (PXR) signaling pathway (AID 720659; call rule not given here; further: 0% is about no effect)
[22] = target: Peroxisome proliferator-activated receptor delta (Homo sapiens) (UniProt Q03181); assay: qHTS assay for small molecule agonists of peroxisome proliferator-activated receptor delta signaling (AID 588534; calls by dose curve;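 further: 0% = DMSO basal wells and 100% = positive control agonist at 10 µM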)
Summary of the method: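 Cells carrying a PPAR-delta beta-lactamase reporter were treated with compounds for 18 h at 37 °C in agonist mode. CCF4 fluorescence was read after 2 h; EC50 and efficacy from Hill fits.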

[23] = qHTS assay for small molecule antagonists of peroxisome proliferator-activated receptor delta signaling (AID 588535; active means well fitted inhibition curve with a large enough effect in the signal ratio, with a control signal flat, not every such curve was filed as active; the % refers to the signal ratio;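 on max response: cells co-treated with a PPAR-delta agonist as stimulator during compound exposure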); details: HEK293T PPARd-UAS-bla, beta-lactamase FRET ratio, 18 h; 460 nm channel
Summary of the method: (§1)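 Reporter: UAS-bla under PPAR-delta response element, HEK293T host. Medium: 2% charcoal/dextran FBS. Dosing: titration, 18 hrs, 37 C. Detection: CCF4, 2 hrs RT, 405 ex/460 and 530 em.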

[24] = target: Peroxisome proliferator-activated receptor delta (Homo sapiens) (UniProt Q03181); assay: as above
Summary of the method: as §1

[25] = target: Peroxisome proliferator-activated receptor gamma (Homo sapiens) (UniProt P37231); assay: qHTS assay for small molecule antagonists of peroxisome proliferator-activated receptor gamma signaling (AID 588537; active means well fitted inhibition curve with a large enough effect in the signal ratio, with a control signal flat, not every such curve was filed as active; the % refers to the signal ratio;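 further: reporter cells co-stimulated with 50 nM rosiglitazone agonist during compound treatment; % of control where 0% means no effect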)
Summary of the method: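 We seeded GeneBLAzer HEK293 reporter cells at 3000 per well, allowed 6-6.5 h attachment at 37 C, then co-treated with test compound titrations and 50 nM rosiglitazone overnight (16 h). Inhibition was quantified from 460/530 nm emission ratios.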

[26] = qHTS assay for small molecule agonists of retinoid X receptor alpha signaling (AID 588544; calls by dose curve;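 on activation: 0% = DMSO basal wells and 100% = reference agonist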); details: HEK293T RXRa-UAS-bla, beta-lactamase reporter, 18 h; 530 nm emission
[27] = target: Retinoic acid receptor RXR-alpha (Homo sapiens) (UniProt P19793); assay: as above
[28] = qHTS assay for small molecule antagonists of retinoid X receptor alpha signaling (AID 588546; active means well fitted inhibition curve with a large enough effect in the signal ratio, with a control signal flat, not every such curve was filed as active; the % refers to the signal ratio); details: HEK293T RXRa-UAS-bla, beta-lactamase ratio, antagonist mode; measured here: W530 green channel, cytotoxicity proxy
Summary of the method: (§2)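 Beta-lactamase reporter inhibition, read as CCF4 fluorescence ratio (ex 405, em 460/530 nm) after 2 h at RT. HEK293T UAS-bla cells, 2500/well, were stimulated with 9-cis-RA at 500 or 100 nM final alongside test compound for 18 h at 37 C.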

[29] = target: Retinoic acid receptor RXR-alpha (Homo sapiens) (UniProt P19793); assay: as above; details: HEK293T RXRa-UAS-bla, beta-lactamase ratio, antagonist mode
Summary of the method: as §2

[30] = target: Nuclear receptor subfamily 1 group I member 2 (Rattus norvegicus) (UniProt Q9R1A7); assay: qHTS assay for small molecule activators of the rat pregnane X receptor (rPXR) signaling pathway (AID 651751; call rule not given here; further: 0% is about no effect); details: rPXR reporter cells, luciferase (One-Glo), 24 h
Nuclear receptor subfamily 1 group I member 2 (Rattus norvegicus), sequence (Q9R1A7 whole entry, looked up): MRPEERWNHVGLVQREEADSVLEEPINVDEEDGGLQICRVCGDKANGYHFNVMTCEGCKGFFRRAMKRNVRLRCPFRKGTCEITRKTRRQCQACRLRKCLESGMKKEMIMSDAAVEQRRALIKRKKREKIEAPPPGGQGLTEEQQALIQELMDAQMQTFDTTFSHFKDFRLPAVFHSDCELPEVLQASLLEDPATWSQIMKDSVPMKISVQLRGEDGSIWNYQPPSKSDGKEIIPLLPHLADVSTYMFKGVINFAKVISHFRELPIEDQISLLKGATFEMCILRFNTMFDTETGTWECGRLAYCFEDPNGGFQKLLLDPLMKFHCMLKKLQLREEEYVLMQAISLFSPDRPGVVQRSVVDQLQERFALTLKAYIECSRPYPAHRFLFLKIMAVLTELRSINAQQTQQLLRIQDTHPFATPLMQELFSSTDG

Bile acid receptor (Homo sapiens), sequence (Q96RI1 whole entry, looked up): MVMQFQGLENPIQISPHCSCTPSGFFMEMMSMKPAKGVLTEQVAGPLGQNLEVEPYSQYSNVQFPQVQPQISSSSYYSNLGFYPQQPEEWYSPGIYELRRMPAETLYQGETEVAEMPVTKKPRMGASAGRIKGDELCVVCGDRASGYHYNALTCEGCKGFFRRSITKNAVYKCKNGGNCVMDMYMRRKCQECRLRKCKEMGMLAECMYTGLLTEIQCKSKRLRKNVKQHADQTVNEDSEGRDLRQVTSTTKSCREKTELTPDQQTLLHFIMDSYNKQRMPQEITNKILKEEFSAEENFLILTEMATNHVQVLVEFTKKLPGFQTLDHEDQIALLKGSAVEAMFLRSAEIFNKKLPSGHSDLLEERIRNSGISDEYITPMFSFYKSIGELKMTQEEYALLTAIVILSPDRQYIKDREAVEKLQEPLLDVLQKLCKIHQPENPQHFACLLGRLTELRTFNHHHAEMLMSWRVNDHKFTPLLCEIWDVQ
Peroxisome proliferator-activated receptor gamma (Homo sapiens), sequence (P37231 whole entry, looked up): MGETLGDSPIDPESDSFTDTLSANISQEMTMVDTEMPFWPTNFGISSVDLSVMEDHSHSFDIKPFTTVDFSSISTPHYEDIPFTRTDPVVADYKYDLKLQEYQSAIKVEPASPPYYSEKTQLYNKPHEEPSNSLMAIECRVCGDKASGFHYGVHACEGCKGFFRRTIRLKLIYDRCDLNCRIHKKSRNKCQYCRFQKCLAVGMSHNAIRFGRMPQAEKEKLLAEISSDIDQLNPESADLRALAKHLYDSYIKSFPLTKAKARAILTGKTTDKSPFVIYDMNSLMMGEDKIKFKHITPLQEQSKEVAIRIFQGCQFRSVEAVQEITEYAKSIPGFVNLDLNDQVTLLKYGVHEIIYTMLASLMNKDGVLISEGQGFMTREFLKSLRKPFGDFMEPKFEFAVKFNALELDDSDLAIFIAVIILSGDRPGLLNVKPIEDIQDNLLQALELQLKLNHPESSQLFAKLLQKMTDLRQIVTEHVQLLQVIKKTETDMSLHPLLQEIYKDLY
Thyroid hormone receptor beta (Homo sapiens), sequence (P10828 whole entry, looked up): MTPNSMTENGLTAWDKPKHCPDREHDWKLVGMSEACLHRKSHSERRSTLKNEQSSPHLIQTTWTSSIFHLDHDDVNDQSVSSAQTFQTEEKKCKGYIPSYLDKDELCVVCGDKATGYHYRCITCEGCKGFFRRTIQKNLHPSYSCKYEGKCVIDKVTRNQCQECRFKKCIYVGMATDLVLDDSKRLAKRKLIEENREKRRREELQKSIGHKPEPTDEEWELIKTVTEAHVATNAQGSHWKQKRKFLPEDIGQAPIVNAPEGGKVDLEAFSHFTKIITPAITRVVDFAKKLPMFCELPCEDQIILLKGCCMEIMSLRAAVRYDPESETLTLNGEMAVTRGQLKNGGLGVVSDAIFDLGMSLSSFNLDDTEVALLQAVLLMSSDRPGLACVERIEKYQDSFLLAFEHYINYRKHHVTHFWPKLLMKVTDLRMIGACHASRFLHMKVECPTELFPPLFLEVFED
Peroxisome proliferator-activated receptor alpha (Homo sapiens), sequence (Q07869 whole entry, looked up): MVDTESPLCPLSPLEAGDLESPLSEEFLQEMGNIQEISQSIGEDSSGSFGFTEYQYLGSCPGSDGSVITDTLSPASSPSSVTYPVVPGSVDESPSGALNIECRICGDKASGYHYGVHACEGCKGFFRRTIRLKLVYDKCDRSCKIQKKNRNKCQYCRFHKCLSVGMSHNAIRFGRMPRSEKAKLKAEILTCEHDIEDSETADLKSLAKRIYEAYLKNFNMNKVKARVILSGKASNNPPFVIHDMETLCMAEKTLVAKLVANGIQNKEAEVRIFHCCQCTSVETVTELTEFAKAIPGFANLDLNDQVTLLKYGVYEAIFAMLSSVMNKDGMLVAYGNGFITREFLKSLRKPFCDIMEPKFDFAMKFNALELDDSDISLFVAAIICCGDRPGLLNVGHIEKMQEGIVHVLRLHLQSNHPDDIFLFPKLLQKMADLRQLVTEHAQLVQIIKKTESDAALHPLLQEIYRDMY
Vitamin D3 receptor (Homo sapiens), sequence (P11473 whole entry, looked up): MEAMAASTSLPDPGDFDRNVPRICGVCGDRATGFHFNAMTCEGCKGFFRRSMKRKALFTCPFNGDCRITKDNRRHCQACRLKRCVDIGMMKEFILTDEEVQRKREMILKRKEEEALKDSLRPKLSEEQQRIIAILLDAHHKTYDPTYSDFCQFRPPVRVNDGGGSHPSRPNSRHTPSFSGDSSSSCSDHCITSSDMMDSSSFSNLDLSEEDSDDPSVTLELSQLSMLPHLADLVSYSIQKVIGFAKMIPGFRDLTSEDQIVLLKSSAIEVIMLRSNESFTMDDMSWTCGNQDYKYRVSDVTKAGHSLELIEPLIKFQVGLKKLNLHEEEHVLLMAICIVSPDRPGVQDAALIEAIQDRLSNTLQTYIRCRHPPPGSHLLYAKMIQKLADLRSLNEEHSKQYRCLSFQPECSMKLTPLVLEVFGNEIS
Glucocorticoid receptor (Homo sapiens), sequence (P04150 whole entry, looked up): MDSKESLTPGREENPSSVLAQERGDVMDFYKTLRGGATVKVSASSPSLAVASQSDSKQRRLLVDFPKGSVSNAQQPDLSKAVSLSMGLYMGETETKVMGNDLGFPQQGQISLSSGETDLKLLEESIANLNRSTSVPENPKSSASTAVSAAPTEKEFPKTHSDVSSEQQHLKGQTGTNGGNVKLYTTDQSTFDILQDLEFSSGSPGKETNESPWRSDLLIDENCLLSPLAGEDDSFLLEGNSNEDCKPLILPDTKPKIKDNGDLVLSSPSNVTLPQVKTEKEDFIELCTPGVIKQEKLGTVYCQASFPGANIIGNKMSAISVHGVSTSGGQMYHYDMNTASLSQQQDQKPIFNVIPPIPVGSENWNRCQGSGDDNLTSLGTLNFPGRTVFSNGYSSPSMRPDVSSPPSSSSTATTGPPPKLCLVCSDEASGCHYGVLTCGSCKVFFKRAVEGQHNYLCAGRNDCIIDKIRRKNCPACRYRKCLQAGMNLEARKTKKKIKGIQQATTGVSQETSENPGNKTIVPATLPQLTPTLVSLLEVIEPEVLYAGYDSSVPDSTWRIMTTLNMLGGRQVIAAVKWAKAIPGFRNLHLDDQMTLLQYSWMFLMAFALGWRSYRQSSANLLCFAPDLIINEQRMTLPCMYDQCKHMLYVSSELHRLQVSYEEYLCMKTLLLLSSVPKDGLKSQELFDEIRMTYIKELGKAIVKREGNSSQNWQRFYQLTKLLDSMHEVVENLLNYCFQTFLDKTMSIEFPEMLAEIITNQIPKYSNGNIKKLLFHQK
Retinoic acid receptor RXR-alpha (Homo sapiens), sequence (P19793 whole entry, looked up): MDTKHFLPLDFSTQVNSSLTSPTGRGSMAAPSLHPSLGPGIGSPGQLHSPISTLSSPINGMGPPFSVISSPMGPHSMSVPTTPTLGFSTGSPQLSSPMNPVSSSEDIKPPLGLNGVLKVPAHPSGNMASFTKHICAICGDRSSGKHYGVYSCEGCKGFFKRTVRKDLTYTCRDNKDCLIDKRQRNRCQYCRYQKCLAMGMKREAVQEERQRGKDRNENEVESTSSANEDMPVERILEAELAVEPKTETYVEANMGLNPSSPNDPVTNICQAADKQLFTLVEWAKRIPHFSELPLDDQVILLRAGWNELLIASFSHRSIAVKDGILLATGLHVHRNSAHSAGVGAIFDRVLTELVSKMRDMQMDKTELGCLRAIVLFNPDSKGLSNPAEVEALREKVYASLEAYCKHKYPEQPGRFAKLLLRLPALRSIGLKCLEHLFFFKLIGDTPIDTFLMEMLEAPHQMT
Cytochrome P450 3A4 (Homo sapiens), sequence (P08684 whole entry, looked up): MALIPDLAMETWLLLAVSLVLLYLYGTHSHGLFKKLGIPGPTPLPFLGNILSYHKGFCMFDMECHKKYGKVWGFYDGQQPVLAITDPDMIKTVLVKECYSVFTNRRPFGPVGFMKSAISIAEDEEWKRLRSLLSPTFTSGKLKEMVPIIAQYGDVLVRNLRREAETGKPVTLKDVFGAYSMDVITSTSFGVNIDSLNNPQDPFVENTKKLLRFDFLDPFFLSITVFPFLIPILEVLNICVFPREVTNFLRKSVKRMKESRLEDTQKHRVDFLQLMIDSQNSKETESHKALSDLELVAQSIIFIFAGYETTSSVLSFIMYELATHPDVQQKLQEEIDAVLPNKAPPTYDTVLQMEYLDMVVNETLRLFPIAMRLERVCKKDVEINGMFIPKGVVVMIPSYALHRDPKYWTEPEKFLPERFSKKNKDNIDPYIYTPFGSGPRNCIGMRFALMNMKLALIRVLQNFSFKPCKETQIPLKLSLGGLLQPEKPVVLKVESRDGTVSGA
Peroxisome proliferator-activated receptor delta (Homo sapiens), sequence (Q03181 whole entry, looked up): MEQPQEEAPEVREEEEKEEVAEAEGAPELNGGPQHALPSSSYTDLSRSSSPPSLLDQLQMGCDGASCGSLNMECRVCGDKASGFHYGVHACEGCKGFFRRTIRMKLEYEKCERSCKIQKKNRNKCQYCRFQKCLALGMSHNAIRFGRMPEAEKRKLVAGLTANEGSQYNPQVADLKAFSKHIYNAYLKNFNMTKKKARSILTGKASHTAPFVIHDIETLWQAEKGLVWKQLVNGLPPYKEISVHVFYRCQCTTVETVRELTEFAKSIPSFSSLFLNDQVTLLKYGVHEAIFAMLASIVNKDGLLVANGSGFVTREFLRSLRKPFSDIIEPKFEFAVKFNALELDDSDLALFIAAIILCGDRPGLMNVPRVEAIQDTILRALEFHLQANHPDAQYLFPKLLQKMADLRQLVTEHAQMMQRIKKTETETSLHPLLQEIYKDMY

CCOP(=S)(OCC)SCn1c(=O)oc2cc(Cl)ccc21
active: Potency [1] 0.794 µM | Potency [13] 27.3 µM
inactive: Potency [2] | Potency [3] | outcome [4] | activation [5] -2.19% | activation [6] 0.851% | Potency [7] | Potency [8] | Potency [9] | outcome [10] | Potency [11] | activity change % (negative = inhibition) [12] -26.9% | activation [14] 2.68% | max response [15] -0.132% | max response [16] -8.7% | max response [17] -28.2% | Potency [18]

C1CC[CH]([Sn]([CH]2CCCCC2)[CH]2CCCCC2)CC1
active: Potency [13] 19.3 µM | Potency [20] 13.7 µM | Potency [17] 31.6 µM | Potency [18] 39.8 µM
inactive: activation [5] 0.852% | activation [6] -10.4% | Potency [7] | Potency [11] | activation [19] 3.62% | max response [15] -0.731% | outcome [21]

CCCCCCCCCCCCN(C)C
1.32%: max response [28]
-10.4%: max response [26]
inactive: activation [5] 2.94% | Potency [7] | outcome [22] | Potency [24] | Potency [8] | Potency [25] | Potency [9] | outcome [10] | Potency [27] | Potency [11] | max response [29] -14.3% | activity change % (negative = inhibition) [12] -6.18% | Potency [13] | activation [14] 0.386% | activation [19] -2.66% | max response [15] -1.36% | Potency [20] | max response [16] -0.69% | max response [17] -1.64% | Potency [18] | max response [30] -0.417% | outcome [21]
-18.8%: max response [23]

CC(C)(C)c1ccc(CSc2cnn(C(C)(C)C)c(=O)c2Cl)cc1
active: Potency [13] 0.0969 µM
inactive: activation [5] 6.79% | activation [6] -0.474% | activation [19] -3.11% | max response [15] -6% | Potency [20] | Potency [18] | outcome [21]
